# Reference: PubChem BioAssay
# Results filed as inconclusive are left out. Calls of active or inactive are those of the source.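 How the source made its calls, unless noted: active means inhibition above the screen-wide mean plus 3 SD, about 51%; inactive means the rest.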
# Key:
# [1] = rapamycin-like changes in RPL19A-GFP expression – cell-based, S. cerevisiae, multiplex flow cytometry, primary screen (AID 1862; in the data active means percent of DMSO control GFP below about 86%;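 further: lower values mimic rapamycin by blocking the RPL19A rise seen in DMSO cells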); settings: S. cerevisiae RPL19A-GFP strain, flow cytometry fluorescence, 3 h; at 10 µM; stronger effect = lower value
# [2] = TOR pathway GLN3 branch reporter MEP2-GFP changes – S. cerevisiae, multiplex flow cytometry, primary screen (AID 1867;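 active means GFP response, as percent of the DMSO control, above the screen-wide mean plus 3 SD, about 139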;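 further: median GFP channel fluorescence of barcode-gated MEP2-GFP cells measured by flow cytometry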); settings: S. cerevisiae MEP2-GFP strain, 3 h, at 10 µM, stronger effect = higher value, 100% means same as DMSO wells
# [3] = TOR pathway RTG branch CIT2 reporter changes – S. cerevisiae, GFP fusion, multiplex flow cytometry, primary screen (AID 1870;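 active means percent response above a set limit, the screen-wide mean plus 3 SD, cut at about 130% in these data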;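 further: barcoded CIT2-GFP strain pooled with four other GFP strains with rapamycin as positive control; median GFP fluorescence per well over plate mean of DMSO wells so 100% = DMSO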); settings: S. cerevisiae CIT2-GFP expression, 3 h, at 10 µM, stronger effect = higher value
# [4] = TOR pathway LAP4-GFP level changes – S. cerevisiae, multiplex flow cytometry, primary screen (AID 1873;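 active means GFP signal, as percent of the solvent control, above the screen mean plus 3 SD, about 149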); settings: S. cerevisiae LAP4-GFP expression, 3 h, at 10 µM, stronger effect = higher value
# [5] = yeast AGP1-GFP level changes, GLN3 branch – cell-based, multiplex flow cytometry, S. cerevisiae, primary screen (AID 1887;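 active means GFP signal above the screen-wide mean plus 3 SD, that is over about 124.5% of the solvent control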;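 further: AGP1-GFP fusion strain of S. cerevisiae within a five-strain barcoded multiplex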); settings: 3 h, at 10 µM, stronger effect = higher value
# [6] = reduced mouse 2C T cell binding to pMHC/ICAM-1 vesicles – MLPCN validation set, flow cytometry, LFA-1/ICAM-1 modulator project, pilot screen (AID 2523;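 active means response below a set limit, under 55% cells CD8-positive and vesicle-bound, and CD8 cells' 90th-percentile brightness under 279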;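 on vesicle binding response: mean PE anti-B7-1 fluorescence of CD8+ cells relative to row control; 100% = QL9-loaded vesicles with DMSO vehicle in the same plate row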); settings: 2C mouse CD8+ T cells, at 7 µM, stronger effect = lower value; double positive events: measured here: CD8+/vesicle+ event percentage
# [7] = target: Integrin beta-1 (Homo sapiens) + Integrin alpha-4 (Homo sapiens) (UniProt P13612+P05556); experiment: alpha4beta1 integrin LIBS antibody binding reduction – U937 cells, HUTS-21 mAb, flow cytometry, validation set, VLA-4 allosteric modulator project, pilot screen (AID 2674;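 active means inhibition above 50%, about 3 SD of the validation set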;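 further: antibody binding induced by the VLA-4 ligand LDV present at three times its Kd; 0% = LDV ligand with antibody and no compound and 100% = antibody without LDV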); settings: HUTS-21 LIBS mAb binding, at 6.7 µM, stronger effect = higher value, binding induced by LDV ligand
# Chain of Integrin beta-1 (Homo sapiens) + Integrin alpha-4 (Homo sapiens) (P05556 whole entry, looked up): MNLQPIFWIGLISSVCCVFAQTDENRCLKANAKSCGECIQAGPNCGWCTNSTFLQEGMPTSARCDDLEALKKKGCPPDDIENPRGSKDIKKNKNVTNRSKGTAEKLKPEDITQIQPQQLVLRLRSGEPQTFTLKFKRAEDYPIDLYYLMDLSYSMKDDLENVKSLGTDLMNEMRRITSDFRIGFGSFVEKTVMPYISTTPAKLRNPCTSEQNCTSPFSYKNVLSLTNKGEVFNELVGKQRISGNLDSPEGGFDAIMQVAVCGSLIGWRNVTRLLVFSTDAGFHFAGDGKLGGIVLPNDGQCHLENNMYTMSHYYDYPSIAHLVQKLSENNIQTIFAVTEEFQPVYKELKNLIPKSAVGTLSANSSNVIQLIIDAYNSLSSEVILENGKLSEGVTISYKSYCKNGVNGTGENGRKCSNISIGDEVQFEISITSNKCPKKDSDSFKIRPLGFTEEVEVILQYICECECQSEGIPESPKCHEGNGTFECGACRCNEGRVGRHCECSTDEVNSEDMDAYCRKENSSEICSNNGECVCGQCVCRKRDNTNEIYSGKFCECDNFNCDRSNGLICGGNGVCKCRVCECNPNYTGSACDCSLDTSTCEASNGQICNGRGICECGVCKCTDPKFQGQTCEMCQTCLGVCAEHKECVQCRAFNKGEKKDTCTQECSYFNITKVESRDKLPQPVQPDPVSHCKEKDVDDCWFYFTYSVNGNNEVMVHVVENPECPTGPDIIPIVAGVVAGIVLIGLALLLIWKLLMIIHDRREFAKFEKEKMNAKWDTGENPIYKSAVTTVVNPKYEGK
# Chain of Integrin beta-1 (Homo sapiens) + Integrin alpha-4 (Homo sapiens) (P13612 whole entry, looked up): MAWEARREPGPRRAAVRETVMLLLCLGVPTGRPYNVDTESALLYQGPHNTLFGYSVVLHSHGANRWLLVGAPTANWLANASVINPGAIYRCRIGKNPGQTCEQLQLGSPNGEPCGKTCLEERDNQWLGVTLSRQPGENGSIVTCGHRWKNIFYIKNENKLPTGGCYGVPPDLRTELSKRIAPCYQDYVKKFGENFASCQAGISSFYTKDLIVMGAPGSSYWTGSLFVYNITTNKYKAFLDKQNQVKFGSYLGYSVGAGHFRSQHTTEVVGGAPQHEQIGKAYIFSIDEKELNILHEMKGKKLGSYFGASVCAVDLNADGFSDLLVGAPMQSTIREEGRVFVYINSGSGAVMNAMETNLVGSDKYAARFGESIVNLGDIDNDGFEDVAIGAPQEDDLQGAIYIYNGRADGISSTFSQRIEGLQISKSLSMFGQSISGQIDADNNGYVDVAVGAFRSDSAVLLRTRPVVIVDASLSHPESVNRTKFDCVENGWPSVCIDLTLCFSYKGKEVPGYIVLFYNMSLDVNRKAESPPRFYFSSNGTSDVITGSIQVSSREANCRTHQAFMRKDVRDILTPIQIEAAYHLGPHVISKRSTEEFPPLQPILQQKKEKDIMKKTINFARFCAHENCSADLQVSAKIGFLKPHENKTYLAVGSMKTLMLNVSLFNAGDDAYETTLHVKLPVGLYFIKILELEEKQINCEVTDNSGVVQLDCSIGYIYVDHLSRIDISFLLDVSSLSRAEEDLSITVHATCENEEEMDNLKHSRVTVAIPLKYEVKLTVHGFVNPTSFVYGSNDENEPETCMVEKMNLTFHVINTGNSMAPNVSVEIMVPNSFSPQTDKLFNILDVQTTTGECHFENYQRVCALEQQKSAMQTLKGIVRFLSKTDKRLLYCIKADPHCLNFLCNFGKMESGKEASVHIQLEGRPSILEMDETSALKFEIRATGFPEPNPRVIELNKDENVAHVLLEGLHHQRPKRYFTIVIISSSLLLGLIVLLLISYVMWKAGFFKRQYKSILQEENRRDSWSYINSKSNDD
# [8] = calorie-restriction mimetic ROS inhibitors, yeast – validation compound set, pilot screen (AID 2706;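 active means superoxide response below 65% of plate, a cut near 3 SD across the whole screen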;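 further: yeast exposed to compound for one week at 30 degrees C before staining; 100% = mean of all compound wells on the same plate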); settings: S. cerevisiae aging, superoxide DHE fluorescence; at 10 µM; stronger effect = lower value
# [9] = target: Beta-adrenergic receptor kinase 1 (Homo sapiens) (UniProt P25098); experiment: GRK2 binders displacing RNA aptamer, biochemical, validation, human GRK2, bead flow cytometry (AID 488806;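 active means aptamer binding inhibition above 30%, about 3 SD of noise from non-fluorescent compounds; inactive means inhibition at or below 30%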); settings: bead-bound GRK2, FAM-aptamer displacement, at 10 µM, stronger effect = higher value
# Chain of Beta-adrenergic receptor kinase 1 (Homo sapiens) (P25098 whole entry, looked up): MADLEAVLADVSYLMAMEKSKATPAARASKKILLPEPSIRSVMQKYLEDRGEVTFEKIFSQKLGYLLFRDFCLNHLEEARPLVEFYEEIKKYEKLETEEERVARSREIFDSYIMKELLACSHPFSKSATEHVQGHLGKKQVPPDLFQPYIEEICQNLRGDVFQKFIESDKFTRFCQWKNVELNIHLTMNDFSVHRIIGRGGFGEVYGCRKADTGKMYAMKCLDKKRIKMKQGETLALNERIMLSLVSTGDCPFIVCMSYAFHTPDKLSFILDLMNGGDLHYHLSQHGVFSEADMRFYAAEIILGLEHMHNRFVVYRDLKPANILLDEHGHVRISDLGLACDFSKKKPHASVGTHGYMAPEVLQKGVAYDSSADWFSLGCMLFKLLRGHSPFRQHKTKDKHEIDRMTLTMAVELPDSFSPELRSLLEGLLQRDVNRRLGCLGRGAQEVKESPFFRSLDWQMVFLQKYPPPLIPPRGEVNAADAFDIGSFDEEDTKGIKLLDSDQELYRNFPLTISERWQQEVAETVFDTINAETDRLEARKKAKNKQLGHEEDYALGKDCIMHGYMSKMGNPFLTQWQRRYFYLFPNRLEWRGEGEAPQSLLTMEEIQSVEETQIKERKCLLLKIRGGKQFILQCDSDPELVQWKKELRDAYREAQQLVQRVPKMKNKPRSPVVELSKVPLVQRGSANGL
# [10] = target: Beta-2 adrenergic receptor (Homo sapiens) (UniProt P07550); experiment: agonist-induced loss of surface beta2AR – cell-based, FAP fluorogen, flow cytometry, validation set, pilot screen (AID 504459;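 active means percent response above 42, roughly 3 SD of non-fluorescent test compounds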;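 further: agonist-driven loss of surface beta2AR via internalization measured by FAP dye flow cytometry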); settings: Am2.2-beta2AR cells, at 10 µM, stronger effect = higher value
# Chain of Beta-2 adrenergic receptor (Homo sapiens) (P07550 whole entry, looked up): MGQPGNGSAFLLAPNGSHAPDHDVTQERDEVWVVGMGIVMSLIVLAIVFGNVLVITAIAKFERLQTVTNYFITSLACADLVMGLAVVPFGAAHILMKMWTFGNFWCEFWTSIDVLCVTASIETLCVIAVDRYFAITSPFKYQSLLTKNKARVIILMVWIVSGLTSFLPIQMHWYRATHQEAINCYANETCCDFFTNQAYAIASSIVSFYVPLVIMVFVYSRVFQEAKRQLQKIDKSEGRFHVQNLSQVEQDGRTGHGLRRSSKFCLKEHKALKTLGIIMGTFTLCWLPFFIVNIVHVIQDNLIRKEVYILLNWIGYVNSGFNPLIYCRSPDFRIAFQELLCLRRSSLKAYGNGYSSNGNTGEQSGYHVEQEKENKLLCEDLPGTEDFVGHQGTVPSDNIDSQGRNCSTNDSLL
# [11] = target: AP-2 complex subunit beta (Homo sapiens) (UniProt P63010); experiment: beta-arrestin/AP2 interaction blockers – biochemical, validation set, GST-AP2 beads, flow cytometry, pilot screen (AID 504541;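 active means inhibition above 54%, about 3 SD of non-fluorescent compounds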;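 further: AP2 carries R879A mutation and is captured from E. coli lysate; bead-bound FITC arrestin peptide fluorescence measuring arrestin peptide binding to AP2; 0% = DMSO wells and 100% = excess unlabeled arrestin peptide control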); settings: FITC arrestin peptide, at 10 µM, stronger effect = higher value, AP2 beta2 appendage fragment, R879A mutant
# Chain of AP-2 complex subunit beta (Homo sapiens) (P63010 whole entry, looked up, the tested form may be a part, one chain of several): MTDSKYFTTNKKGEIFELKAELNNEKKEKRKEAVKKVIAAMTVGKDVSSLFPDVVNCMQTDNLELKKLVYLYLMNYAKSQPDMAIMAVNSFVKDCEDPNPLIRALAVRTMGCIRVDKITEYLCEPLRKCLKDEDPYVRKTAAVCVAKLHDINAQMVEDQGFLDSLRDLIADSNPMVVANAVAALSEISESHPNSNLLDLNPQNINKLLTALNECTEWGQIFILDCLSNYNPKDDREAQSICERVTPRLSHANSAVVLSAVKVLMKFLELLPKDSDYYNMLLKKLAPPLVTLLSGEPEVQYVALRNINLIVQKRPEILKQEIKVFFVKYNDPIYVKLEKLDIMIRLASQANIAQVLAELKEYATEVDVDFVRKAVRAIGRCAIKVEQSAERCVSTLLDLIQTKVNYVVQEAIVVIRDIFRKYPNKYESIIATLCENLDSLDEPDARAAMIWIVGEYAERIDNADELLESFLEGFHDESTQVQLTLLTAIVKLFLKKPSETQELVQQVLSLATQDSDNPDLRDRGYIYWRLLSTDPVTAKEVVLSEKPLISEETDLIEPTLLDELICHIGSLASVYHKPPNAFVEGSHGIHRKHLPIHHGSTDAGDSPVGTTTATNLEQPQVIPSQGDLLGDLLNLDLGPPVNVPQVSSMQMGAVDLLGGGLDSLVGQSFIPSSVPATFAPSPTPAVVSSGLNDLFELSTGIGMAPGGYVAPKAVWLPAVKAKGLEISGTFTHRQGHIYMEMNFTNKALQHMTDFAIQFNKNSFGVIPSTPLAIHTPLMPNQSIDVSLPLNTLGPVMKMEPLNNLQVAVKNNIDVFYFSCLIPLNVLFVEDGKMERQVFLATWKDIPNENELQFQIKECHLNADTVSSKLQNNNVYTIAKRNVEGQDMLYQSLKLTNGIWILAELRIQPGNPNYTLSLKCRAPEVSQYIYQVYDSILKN
# [12] = cytosolic pH regulators acting via V-ATPase – S. cerevisiae, pHLuorin, HTS validation (AID 504600; in the data active means response above about 15%;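 further: plate controls were DMSO for no effect and reference compound for full effect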); settings: V-ATPase proton transport, at 10 µM, stronger effect = higher value
# [13] = system: anti-desmoglein-3 scFv antibody binding to human DSG3; experiment: blockers of pathogenic pemphigus antibody–desmoglein-3 binding – biochemical, validation compound set, bead-based, flow cytometry, pilot screen (AID 588368;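 active means binding below the plate cutoff, the plate median minus 3 SD, with a reading above zero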;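 further: signal is the median channel fluorescence of bead-bound GFP antibody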); settings: Protein G beads, DSG3-Fc, scFv-GFP binding, at 10 µM, stronger effect = lower value
# [14] = Nile Red efflux blockade in pump-expressing yeast – validation compound set, multiplex, phenotypic, pilot screen (AID 588506;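 active means efflux inhibition above 0.42, the validation set average plus 4 SD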;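 further: Nile Red retained in cells so higher fluorescence means more efflux inhibition; 0 = negative control wells and 1 = enniatin B 25 µM full block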); settings: S. cerevisiae pump-expressing triplex, Nile Red efflux flow cytometry; at 10 µM; stronger effect = higher value; the pumps come from Candida albicans
# [15] = target: ATP-binding cassette sub-family B member 6 (Homo sapiens) (UniProt Q9NP58); experiment: blockers of ABCB6-driven porphyrin uptake – K562-ABCB6 cells, flow cytometry, validation set, pilot screen (AID 588550); settings: K562-ABCB6 porphyrin accumulation, 1 h, at 10 µM, stronger effect = higher value;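 further: 0% = DMSO wells and 100% = benzethonium chloride 70 µM positive control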
# Chain of ATP-binding cassette sub-family B member 6 (Homo sapiens) (Q9NP58 whole entry, looked up): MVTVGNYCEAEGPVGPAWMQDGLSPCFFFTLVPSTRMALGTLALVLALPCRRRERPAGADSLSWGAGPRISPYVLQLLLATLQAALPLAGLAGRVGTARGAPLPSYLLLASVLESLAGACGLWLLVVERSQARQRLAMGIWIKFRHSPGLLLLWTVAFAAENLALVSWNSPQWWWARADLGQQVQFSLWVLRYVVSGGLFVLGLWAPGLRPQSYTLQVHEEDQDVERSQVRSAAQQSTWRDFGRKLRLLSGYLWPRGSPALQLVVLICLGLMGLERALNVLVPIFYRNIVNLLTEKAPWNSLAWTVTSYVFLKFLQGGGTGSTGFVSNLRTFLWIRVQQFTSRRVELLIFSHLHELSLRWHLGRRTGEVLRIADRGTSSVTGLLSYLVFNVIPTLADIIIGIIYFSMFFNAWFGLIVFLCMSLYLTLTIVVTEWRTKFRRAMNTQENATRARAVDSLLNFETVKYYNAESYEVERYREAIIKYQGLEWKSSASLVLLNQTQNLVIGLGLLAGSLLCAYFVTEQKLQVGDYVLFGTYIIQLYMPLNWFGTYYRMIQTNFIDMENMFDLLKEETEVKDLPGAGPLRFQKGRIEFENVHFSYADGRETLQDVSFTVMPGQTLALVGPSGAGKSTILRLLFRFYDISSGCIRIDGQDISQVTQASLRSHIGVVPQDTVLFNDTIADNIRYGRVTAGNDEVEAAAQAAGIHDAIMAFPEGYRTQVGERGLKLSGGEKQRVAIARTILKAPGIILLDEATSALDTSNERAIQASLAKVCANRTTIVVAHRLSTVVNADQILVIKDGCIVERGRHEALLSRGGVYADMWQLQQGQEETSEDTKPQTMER
# [16] = AML differentiation inducers, ER-HoxA9 marrow cells – cell-based, GFP/MAC1 double positive, flow cytometry, validation set, primary screen (AID 588685;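 active means differentiation response of at least 50%, scaled between solvent and reference control, from cells with both markers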;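 further: compound exposure lasts four days before antibody staining and flow analysis; 0% = DMSO wells and 100% = 5 µM fulvestrant positive control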); settings: stronger effect = higher value, normalized: vehicle 0, fulvestrant 100
Compound,percent of DMSO control GFP [1],GFP response vs DMSO [2],percent response of DMSO control [3],GFP response vs DMSO [4],"GFP response, % of DMSO [5]",double positive events [6] [%],vesicle binding response [6],inhibition [7],superoxide response (% of plate) [8],aptamer binding inhibition [9],response [10],inhibition [11],response [12],binding (% of control) [13],efflux inhibition (fraction of control) [14],inhibition [15],differentiation response [16]
CC1=NN(c2ccccc2)C(=O)C1,108% (inactive),106% (inactive),109% (inactive),99.1% (inactive),111% (inactive),62.5,206% (inactive),-14.5% (inactive),91% (inactive),-3% (inactive),3.52% (inactive),-6.32% (inactive),0.56% (inactive),101% (inactive),-0.1 (inactive),-1% (inactive),2.74% (inactive)
COc1ccccc1C(=O)Oc1ccc2c(c1)O/C(=C\c1ccncc1)C2=O,94.7% (inactive),105% (inactive),97.7% (inactive),126% (inactive),105% (inactive),63.9,274% (inactive),-58.2% (inactive),119% (inactive),-1% (inactive),-22.5% (inactive),3.83% (inactive),0.47% (inactive),103% (inactive),0.17 (inactive),-9% (inactive),10.8% (inactive)
O=C(c1ccc(Cl)cc1)C1CCCN(Cc2ccc(Oc3ncccn3)cc2)C1 (centres undefined),108% (inactive),104% (inactive),106% (inactive),87.2% (inactive),96.5% (inactive),65.7,227% (inactive),24.4% (inactive),93.5% (inactive),2% (inactive),-3.98% (inactive),-1.25% (inactive),2.78% (inactive),106% (inactive),-0.12 (inactive),21% (inactive),-6.03% (inactive)
COc1ccc2cc(C3(C)NC(=O)NC3=O)ccc2c1 (centres undefined),95.8% (inactive),116% (inactive),87.2% (inactive),117% (inactive),99.7% (inactive),60.5,147% (inactive),-9.98% (inactive),104% (inactive),2% (inactive),2.16% (inactive),-3.7% (inactive),-5.94% (inactive),99.7% (inactive),-0.06 (inactive),8% (inactive),7.2% (inactive)
CN(C)CC/C=C1\c2ccccc2COc2ccccc21,96% (inactive),96.6% (inactive),90.5% (inactive),104% (inactive),109% (inactive),68.1,176% (inactive),20.2% (inactive),93.9% (inactive),-3% (inactive),0.32% (inactive),-7.94% (inactive),3.08% (inactive),79% (active),-0.04 (inactive),6% (inactive),-6.96% (inactive)
Cc1cnc(NC(=O)C2=C(O)c3ccccc3S(=O)(=O)N2C)s1,107% (inactive),112% (inactive),88.4% (inactive),80.8% (inactive),92.9% (inactive),65.2,958% (inactive),-6.68% (inactive),109% (inactive),3% (inactive),1.12% (inactive),8.13% (inactive),1.87% (inactive),93.7% (inactive),0.27 (inactive),14% (inactive),12% (inactive)
Cc1ccc2c(c1)C1CN(C)CCC1N2S(=O)(=O)c1ccc(Oc2ccc([N+](=O)[O-])cc2)cc1 (centres undefined),104% (inactive),103% (inactive),106% (inactive),91.5% (inactive),97% (inactive),56.7,153% (inactive),2.93% (inactive),97.8% (inactive),-7% (inactive),25.2% (inactive),-1.46% (inactive),10.4% (inactive),105% (inactive),0.085 (inactive),-4% (inactive),-14.8% (inactive)
